The molecules below were run against Dickkopf-related protein 1 (Homo sapiens) (UniProt O94907) (assay: DKK1 binders on small-molecule microarrays, primary screen, biochemical, small-molecule microarray, 635 nm fluorescence scan (AID 1106;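 also: score merges emission near 667 nm with signal to noise over three replicate slides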)). Details: DKK1 binding, higher = more signal.
Dickkopf-related protein 1 (Homo sapiens), sequence (O94907 whole entry, looked up): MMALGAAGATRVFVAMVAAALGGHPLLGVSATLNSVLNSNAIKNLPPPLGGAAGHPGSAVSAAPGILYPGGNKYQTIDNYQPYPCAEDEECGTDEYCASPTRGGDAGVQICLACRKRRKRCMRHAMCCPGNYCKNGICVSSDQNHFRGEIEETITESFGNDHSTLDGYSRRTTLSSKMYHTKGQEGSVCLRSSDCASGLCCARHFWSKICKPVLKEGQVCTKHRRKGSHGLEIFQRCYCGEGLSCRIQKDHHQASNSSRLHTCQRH

Row | Structure (SMILES) | composite z-score
1 | O=C1[C@H]2[C@H]3[C@H](O)[C@H](O)CC(=NO[C@@H]4O[C@H](CO)[C@@H](O)[C@H](O)[C@H]4O)[C@H]3CC[C@H]2C(=O)N1c1ccc(F)cc1F | -0.494
2 | CCCNC(=O)OC[C@H]1O[C@H](CCON=C2c3cc(OC)ccc3O[C@H](c3cccc(OC)c3)[C@H]2O)C=C[C@@H]1Oc1ccc(OC)cc1 | 0.273
3 | O=C1[C@H]2CCn3c(=O)n(-c4ccccc4)c(=O)n3[C@H]2[C@H](O)[C@@H]2O[C@H]12 | 0.427
4 | CC(C)=CCCC(C)=CCON=C1C[C@@H](O)[C@@H](O)[C@@H]2[C@@H]3C(=O)N(Cc4ccc5c(c4)OCO5)C(=O)[C@@H]3CC[C@H]12 | 0.35
5 | O=C1[C@H]2[C@H]3[C@H](O)[C@H](O)CC(=NOCc4ccccc4)[C@H]3CC[C@H]2C(=O)N1C1CCCCC1 | 0.79
6 | CC(C)(C)N1C(=O)[C@H]2[C@H]3[C@H](O)[C@H](O)CC(=NOC[C@@H](O)COCc4ccco4)[C@H]3CC[C@H]2C1=O | -0.0956
7 | COC(=O)[C@H](C)NC(=O)CCC1CC(OC(=O)NCc2ccc3c(c2)OCO3)CC2(CCCC(COC(=O)NCCC(C)C)O2)O1 (stereo not given in full) | 0.205
8 | COC(=O)[C@H](C)NC(=O)CC=C[C@@H](C)[C@@H]1C=C[C@H](O)[C@@H](CO)O1 | 1.3
9 | CC(CCN1CCCCc2nc(C)c(C)cc21)=NOC[C@@H](O)[C@H]1O[C@@H]2OC(C)(C)O[C@@H]2[C@H]1O | 0.874
10 | CC(C)=CCCC(C)=CCON=C1[C@H]2CCn3c(=O)n(-c4ccccc4)c(=O)n3[C@H]2[C@H](O)[C@@H]2O[C@H]12 | 0.912

From PubChem BioAssay
